Assay results published in the supplement of paper PMC10849652.
Targets with a hit are over-represented here; the source holds about 8,800 in all. About 0.5% of all pairs of compound and target were hits.

Columns and labels:
Experiment in all cases: log2 fold change, soluble protein after heating vs DMSO (PISA); higher = thermal stabilisation; K562 lysate, 10 uM; active = over 0.2 and 3.5 SD of the protein, either way, in both replicates (recomputed)
quisinostat = compound: Cn1cc(CNCC2CCN(c3ncc(C(=O)NO)cn3)CC2)c2ccccc21 [quisinostat]
Summary of the method: (§1)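 Quantification was by TMTpro 16plex LC-MS/MS with equalised channel sums, applied to the supernatant after 21,000xg for 90 min. Samples were crude K562 extract at 1 mg/mL protein in PBS pH 7.4 with 1 mM MgCl2, treated with 10 μM compound for 30 min, heated for 3 min across 48°C-58°C, pooled and brought to 0.5% NP-40 at 4°C. Values are log-two fold changes in thermal stability relative to solvent controls, from duplicates.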

[1] = compound: NC(=O)Nc1cc(-c2cccc(F)c2)sc1C(=O)N[C@H]1CCCNC1
Summary of the method: as §1

[2] = compound: NC(=O)c1cnc(N[C@@H]2CCCC[C@@H]2N)nc1Nc1cccc(-n2nccn2)c1
Summary of the method: as §1

[3] = compound: NCC(=O)Nc1ccc(-n2nc(C(F)(F)F)cc2-c2ccc3c(ccc4ccccc43)c2)cc1
Summary of the method: as §1

[4] = compound: O=C1NC(=O)C(c2cnc3ccccn23)=C1c1cn2c3c(cc(F)cc13)CN(C(=O)N1CCCCC1)CC2
Summary of the method: as §1

dasatinib = compound: Cc1nc(Nc2ncc(C(=O)Nc3c(C)cccc3Cl)s2)cc(N2CCN(CCO)CC2)n1 [dasatinib]
Summary of the method: as §1

[5] = compound: Cn1cc(-c2ccc3c(c2)CCN3C(=O)Cc2cccc(C(F)(F)F)c2)c2c(N)ncnc21
Summary of the method: as §1

entospletinib = compound: c1cn2cc(-c3ccc4cn[nH]c4c3)nc(Nc3ccc(N4CCOCC4)cc3)c2n1 [entospletinib]
Summary of the method: as §1

[6] = compound: NC1(c2ccc(-c3nc4ccn5c(=O)[nH]nc5c4cc3-c3ccccc3)cc2)CCC1
Summary of the method: as §1

vorinostat = compound: O=C(CCCCCCC(=O)Nc1ccccc1)NO [vorinostat]
Summary of the method: as §1

silmitasertib = compound: O=C(O)c1ccc2c(c1)nc(Nc1cccc(Cl)c1)c1ccncc12 [silmitasertib]
Summary of the method: as §1

nilotinib = compound: Cc1cn(-c2cc(NC(=O)c3ccc(C)c(Nc4nccc(-c5cccnc5)n4)c3)cc(C(F)(F)F)c2)cn1 [nilotinib]
Summary of the method: as §1

[7] = compound: Cc1nc(Nc2n[nH]c3c2CN(C(=O)N[C@H](CN(C)C)c2ccccc2)C3(C)C)c2sccc2n1
Summary of the method: as §1

[8] = compound: Cc1ncc(-c2ccnc(Nc3ccc(S(C)(=O)=O)cc3)n2)n1C(C)C
Summary of the method: as §1

tipifarnib = compound: Cn1cncc1[C@@](N)(c1ccc(Cl)cc1)c1ccc2c(c1)c(-c1cccc(Cl)c1)cc(=O)n2C [tipifarnib]
Summary of the method: as §1

Measured: log2 fold change

UBAP2L (UniProt F8W726)
inactive: quisinostat 0.11 | [1] 0.043 | [2] 0.099 | [3] 0.062 | [4] 0.021

TMPO isoform 2 (UniProt P42167)
inactive: dasatinib -0.042 | [5] -0.072 | [3] -0.066 | entospletinib 0.032

TMEM132A isoform 2 (UniProt Q24JP5)
UniProt Q24JP5, sequence (Q24JP5 whole entry, looked up): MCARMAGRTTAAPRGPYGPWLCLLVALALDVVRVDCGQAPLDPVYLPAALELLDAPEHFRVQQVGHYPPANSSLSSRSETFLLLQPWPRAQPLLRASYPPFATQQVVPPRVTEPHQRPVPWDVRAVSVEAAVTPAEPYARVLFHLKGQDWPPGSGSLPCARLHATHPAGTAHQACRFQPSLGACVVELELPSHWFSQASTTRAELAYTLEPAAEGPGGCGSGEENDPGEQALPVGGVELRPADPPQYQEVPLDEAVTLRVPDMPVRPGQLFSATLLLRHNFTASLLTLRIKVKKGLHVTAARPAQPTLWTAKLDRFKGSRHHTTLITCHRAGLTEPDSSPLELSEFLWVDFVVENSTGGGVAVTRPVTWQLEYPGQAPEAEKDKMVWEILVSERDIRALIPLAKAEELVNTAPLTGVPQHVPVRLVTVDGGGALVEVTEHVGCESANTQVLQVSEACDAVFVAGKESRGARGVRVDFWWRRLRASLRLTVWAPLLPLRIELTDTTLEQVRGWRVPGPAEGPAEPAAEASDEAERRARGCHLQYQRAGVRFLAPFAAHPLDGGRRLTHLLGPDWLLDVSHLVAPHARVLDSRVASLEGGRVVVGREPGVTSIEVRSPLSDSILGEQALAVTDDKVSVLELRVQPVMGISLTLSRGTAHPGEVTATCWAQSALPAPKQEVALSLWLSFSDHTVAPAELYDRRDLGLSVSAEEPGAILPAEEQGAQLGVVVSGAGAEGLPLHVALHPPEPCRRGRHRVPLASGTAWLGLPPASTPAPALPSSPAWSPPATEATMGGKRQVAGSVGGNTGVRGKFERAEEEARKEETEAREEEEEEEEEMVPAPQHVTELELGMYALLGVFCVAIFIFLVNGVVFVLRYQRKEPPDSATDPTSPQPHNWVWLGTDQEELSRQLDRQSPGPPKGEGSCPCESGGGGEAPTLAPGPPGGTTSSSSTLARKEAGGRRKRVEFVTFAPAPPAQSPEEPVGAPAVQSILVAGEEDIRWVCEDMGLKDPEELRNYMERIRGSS
inactive: quisinostat -0.022 | [1] 0.087 | [2] 0.724 | [6] -0.014 | vorinostat -0.156 | silmitasertib 0.351 | [4] 0.227 | entospletinib -0.089

TMEM154 (UniProt Q6P9G4)
inactive: dasatinib 0.058 | [5] 0.07 | quisinostat 0.103 | [1] -0.101 | [4] 0.008 | entospletinib -0.056

UBN1 (UniProt Q9NPG3)
inactive: dasatinib 0.208 | [5] 0.055 | quisinostat 0.114 | [1] -0.053 | [2] 0.001 | [3] 0.048 | [4] -0.463 | entospletinib -0.034

TCF20 (UniProt Q9UGU0)
inactive: dasatinib 0.001 | [5] -0.057 | quisinostat 0.193 | [1] -0.006 | [2] 0.11 | [6] 0.068 | vorinostat -0.067 | silmitasertib 0.054 | [4] -0.056

UCHL5 (UniProt Q5LJA9)
inactive: dasatinib -0.214 | [5] -0.075 | quisinostat -0.186 | [1] -0.024 | [2] 0.009 | [6] 0.006 | [3] -0.017 | silmitasertib 0.004 | [4] -0.086 | entospletinib -0.011
active: vorinostat -0.361

UCP2 (UniProt P55851)
UniProt P55851, sequence (P55851 whole entry, looked up): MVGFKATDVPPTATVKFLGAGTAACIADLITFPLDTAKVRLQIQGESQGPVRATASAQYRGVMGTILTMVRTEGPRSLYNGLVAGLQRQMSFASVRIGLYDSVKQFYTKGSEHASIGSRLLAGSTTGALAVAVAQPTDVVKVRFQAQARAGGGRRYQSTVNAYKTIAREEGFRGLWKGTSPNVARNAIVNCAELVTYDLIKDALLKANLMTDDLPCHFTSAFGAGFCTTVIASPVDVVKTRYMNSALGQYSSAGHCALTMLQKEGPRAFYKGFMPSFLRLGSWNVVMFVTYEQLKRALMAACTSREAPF
inactive: nilotinib 0.144 | [7] -0.186 | [8] -0.137 | quisinostat -0.022 | tipifarnib 0.142 | [1] 0.059 | [3] -0.12 | [4] 0.035

TFPI isoform 2 (UniProt P10646)
UniProt P10646, sequence (P10646 whole entry, looked up): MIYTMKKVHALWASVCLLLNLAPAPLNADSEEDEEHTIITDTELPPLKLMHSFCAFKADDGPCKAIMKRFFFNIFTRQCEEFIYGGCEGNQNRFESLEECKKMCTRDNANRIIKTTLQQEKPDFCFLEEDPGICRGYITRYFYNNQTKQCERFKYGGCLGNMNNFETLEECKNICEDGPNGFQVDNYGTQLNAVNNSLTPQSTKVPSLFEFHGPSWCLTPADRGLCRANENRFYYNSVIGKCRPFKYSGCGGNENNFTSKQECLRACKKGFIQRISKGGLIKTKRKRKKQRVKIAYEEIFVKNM
inactive: quisinostat -0.087 | [1] 0.082 | [3] 0.184 | [4] 0.019

TMEM167B (UniProt Q9NRX6)
inactive: nilotinib 0.006 | [7] 0.031 | [8] 0.014 | quisinostat -0.016 | tipifarnib -0.013 | [1] 0.027 | [2] 0.005 | [6] -0.019 | [3] 0.019 | vorinostat 0 | silmitasertib 0.009 | [4] -0.033 | entospletinib 0.031

TTLL12 (UniProt V9GY16)
inactive: quisinostat -0.436 | [1] -0.021 | [6] 0.039 | [3] 0.115 | vorinostat 0.076 | silmitasertib -0.298 | [4] 0.035 | entospletinib 0.103

TFPT (UniProt P0C1Z6)
UniProt P0C1Z6, sequence (P0C1Z6 whole entry, looked up): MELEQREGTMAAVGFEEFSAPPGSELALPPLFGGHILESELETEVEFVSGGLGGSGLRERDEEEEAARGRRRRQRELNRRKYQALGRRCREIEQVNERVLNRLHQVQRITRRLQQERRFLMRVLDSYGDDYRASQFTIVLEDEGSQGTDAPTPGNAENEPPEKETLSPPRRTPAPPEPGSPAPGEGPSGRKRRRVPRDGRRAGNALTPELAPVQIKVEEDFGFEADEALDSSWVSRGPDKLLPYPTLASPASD
inactive: dasatinib 0.009 | [5] 0.006 | [2] 0.023 | [6] -0.002 | vorinostat 0.289 | silmitasertib -0.18

TEC (UniProt P42680)
active: [3] -1.05
inactive: nilotinib -0.047 | [7] 0.099 | [8] 0.019 | tipifarnib 0.116 | [2] -0.039 | entospletinib 0.037

TMEM177 (UniProt Q53S58)
inactive: quisinostat -0.018 | [1] 0.036 | [2] 0.029 | [6] 0.067 | [3] -0.183 | vorinostat -0.012 | silmitasertib -0.035 | [4] 0.034 | entospletinib 0.005

TRPM4 (UniProt Q8TD43)
inactive: dasatinib -0.02 | [5] -0.099 | quisinostat -0.01 | [1] 0.111 | [6] 0.089 | vorinostat 0.161 | silmitasertib -0.091 | [4] -0.078

TFPI (UniProt P10646)
inactive: nilotinib -0.076 | [7] 0.04 | [8] -0.035 | quisinostat -0.088 | tipifarnib -0.025 | [1] -0.067 | [2] 0.035 | [6] 0.02 | [3] 0.067 | vorinostat 0.106 | silmitasertib 0.01 | [4] -0.063 | entospletinib -0.057

UBAP2, A0A0D9SFI5
inactive: quisinostat 0.151 | [1] 0.111 | [4] -0.094

TCF3 isoform 2 (UniProt P15923)
inactive: quisinostat -0.05 | [1] -0.005 | [6] -0.068 | vorinostat -0.196 | silmitasertib -0.056 | [4] 0.043

TM2D3 (UniProt Q9BRN9)
inactive: [6] -0.09 | vorinostat 0.096 | silmitasertib 0.339 | entospletinib -0.184

THAP9 (UniProt Q9H5L6)
inactive: dasatinib 0.025 | [5] -0.032 | quisinostat -0.455 | [1] 0.07 | [2] 0.179 | [3] 0.207 | [4] 0.09 | entospletinib 0.059

TXNRD2 isoform 3 (UniProt Q9NNW7)
UniProt Q9NNW7, sequence (Q9NNW7 whole entry, looked up): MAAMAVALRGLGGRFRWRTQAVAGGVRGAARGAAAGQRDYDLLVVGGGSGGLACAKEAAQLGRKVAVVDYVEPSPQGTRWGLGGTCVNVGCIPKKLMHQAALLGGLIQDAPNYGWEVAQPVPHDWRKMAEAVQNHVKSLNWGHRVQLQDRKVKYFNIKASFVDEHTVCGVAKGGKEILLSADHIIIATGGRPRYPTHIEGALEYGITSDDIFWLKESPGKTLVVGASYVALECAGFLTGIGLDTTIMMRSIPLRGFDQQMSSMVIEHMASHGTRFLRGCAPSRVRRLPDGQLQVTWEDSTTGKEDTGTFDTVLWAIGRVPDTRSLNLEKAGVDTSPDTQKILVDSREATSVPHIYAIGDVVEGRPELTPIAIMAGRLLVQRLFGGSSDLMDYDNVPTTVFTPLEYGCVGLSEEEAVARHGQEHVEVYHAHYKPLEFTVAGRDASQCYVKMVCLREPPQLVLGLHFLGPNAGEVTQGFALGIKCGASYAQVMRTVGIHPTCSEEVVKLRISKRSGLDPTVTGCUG
active: vorinostat -0.94
inactive: [6] -0.228 | silmitasertib -0.194

TGFBR1 isoform 2 (UniProt P36897)
inactive: [5] -0.03 | [6] -0.117 | vorinostat 0 | silmitasertib 0.076 | entospletinib -0.004

TMSB4X (UniProt P62328)
UniProt P62328, sequence (P62328 whole entry, looked up): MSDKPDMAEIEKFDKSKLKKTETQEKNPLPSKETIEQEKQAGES
inactive: nilotinib -0.105 | [7] -0.107 | [8] 0.115 | quisinostat -0.024 | tipifarnib -0.071 | [1] 0.263 | [2] -0.027 | [6] 0 | vorinostat 0.103 | silmitasertib -0.076 | [4] 0.219 | entospletinib -0.158

TFAP4 (UniProt Q01664)
UniProt Q01664, sequence (Q01664 whole entry, looked up): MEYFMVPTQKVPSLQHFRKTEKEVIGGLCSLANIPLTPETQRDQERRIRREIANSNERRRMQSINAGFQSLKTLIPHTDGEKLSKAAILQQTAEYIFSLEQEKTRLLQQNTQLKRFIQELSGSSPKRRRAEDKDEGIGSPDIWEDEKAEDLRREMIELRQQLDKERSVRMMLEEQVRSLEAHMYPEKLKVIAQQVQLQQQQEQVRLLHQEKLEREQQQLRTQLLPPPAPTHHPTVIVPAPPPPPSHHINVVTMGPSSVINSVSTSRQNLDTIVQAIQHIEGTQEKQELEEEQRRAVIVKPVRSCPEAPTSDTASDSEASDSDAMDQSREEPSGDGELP
inactive: nilotinib 0.18 | [7] 0.155 | [8] 0 | quisinostat 0.006 | tipifarnib -0.066 | [1] -0.036 | [2] -0.218 | [6] -0.001 | [3] 0.005 | vorinostat 0.051 | silmitasertib -0.196 | [4] 0.01 | entospletinib -0.086

TENM4 (UniProt Q6N022)
inactive: quisinostat -0.13 | [1] 0.033 | [2] -0.081 | [4] 0.143

TUBB6 (UniProt K7ES63)
inactive: nilotinib -0.051 | [7] 0.112 | [8] -0.155 | quisinostat -0.267 | tipifarnib 0.08 | [1] 0.049 | [2] 0.08 | [6] -0.008 | [3] -0.062 | vorinostat -0.414 | silmitasertib 0.013 | [4] -0.164 | entospletinib -0.11

TNIK (UniProt C9J338)
inactive: dasatinib -0.055 | [5] -0.043 | quisinostat -0.292 | [1] -0.043 | [2] 0.015 | [6] -0.068 | [3] 0.195 | vorinostat 0.103 | silmitasertib -0.023 | [4] 0.006 | entospletinib -0.049

TMEM161B (UniProt Q8NDZ6)
UniProt Q8NDZ6, sequence (Q8NDZ6 whole entry, looked up): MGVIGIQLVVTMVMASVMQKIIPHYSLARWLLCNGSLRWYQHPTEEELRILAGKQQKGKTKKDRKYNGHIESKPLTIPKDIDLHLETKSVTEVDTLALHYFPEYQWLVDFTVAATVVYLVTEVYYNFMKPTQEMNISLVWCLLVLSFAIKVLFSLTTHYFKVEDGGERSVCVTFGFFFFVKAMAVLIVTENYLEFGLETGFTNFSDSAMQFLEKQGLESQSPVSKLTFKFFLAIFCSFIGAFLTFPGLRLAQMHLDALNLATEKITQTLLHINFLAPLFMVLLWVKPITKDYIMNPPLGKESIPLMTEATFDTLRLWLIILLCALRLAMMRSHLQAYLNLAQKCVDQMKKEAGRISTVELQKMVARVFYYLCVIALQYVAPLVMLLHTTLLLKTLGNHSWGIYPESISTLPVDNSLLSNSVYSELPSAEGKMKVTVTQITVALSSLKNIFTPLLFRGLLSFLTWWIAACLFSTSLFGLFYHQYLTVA
active: nilotinib 0.419
inactive: [7] -0.014 | [8] 0.053 | quisinostat -0.07 | tipifarnib -0.117 | [1] 0.046 | [2] -0.005 | [6] -0.064 | [3] -0.084 | vorinostat 0.225 | silmitasertib 0 | [4] 0.019 | entospletinib -0.026

TLE3 (UniProt H0YL70)
inactive: dasatinib 0.077 | [5] 0.05

TBC1D20 isoform 3 (UniProt Q96BZ9)
inactive: dasatinib 0.027 | [5] -0.053 | quisinostat -0.021 | [1] 0.067 | [2] -0.072 | [6] -0.006 | [3] -0.118 | vorinostat 0.088 | silmitasertib -0.013 | [4] 0.058 | entospletinib 0.02

TRIM3 (UniProt O75382)
inactive: [2] 0.623 | [6] 0.146 | [3] -0.304 | vorinostat -0.055 | silmitasertib -0.179 | entospletinib -0.056

TCF3 (UniProt X6REB3)
inactive: [3] -0.257

TNIK isoform 5 (UniProt Q9UKE5)
UniProt Q9UKE5, sequence (Q9UKE5 whole entry, looked up): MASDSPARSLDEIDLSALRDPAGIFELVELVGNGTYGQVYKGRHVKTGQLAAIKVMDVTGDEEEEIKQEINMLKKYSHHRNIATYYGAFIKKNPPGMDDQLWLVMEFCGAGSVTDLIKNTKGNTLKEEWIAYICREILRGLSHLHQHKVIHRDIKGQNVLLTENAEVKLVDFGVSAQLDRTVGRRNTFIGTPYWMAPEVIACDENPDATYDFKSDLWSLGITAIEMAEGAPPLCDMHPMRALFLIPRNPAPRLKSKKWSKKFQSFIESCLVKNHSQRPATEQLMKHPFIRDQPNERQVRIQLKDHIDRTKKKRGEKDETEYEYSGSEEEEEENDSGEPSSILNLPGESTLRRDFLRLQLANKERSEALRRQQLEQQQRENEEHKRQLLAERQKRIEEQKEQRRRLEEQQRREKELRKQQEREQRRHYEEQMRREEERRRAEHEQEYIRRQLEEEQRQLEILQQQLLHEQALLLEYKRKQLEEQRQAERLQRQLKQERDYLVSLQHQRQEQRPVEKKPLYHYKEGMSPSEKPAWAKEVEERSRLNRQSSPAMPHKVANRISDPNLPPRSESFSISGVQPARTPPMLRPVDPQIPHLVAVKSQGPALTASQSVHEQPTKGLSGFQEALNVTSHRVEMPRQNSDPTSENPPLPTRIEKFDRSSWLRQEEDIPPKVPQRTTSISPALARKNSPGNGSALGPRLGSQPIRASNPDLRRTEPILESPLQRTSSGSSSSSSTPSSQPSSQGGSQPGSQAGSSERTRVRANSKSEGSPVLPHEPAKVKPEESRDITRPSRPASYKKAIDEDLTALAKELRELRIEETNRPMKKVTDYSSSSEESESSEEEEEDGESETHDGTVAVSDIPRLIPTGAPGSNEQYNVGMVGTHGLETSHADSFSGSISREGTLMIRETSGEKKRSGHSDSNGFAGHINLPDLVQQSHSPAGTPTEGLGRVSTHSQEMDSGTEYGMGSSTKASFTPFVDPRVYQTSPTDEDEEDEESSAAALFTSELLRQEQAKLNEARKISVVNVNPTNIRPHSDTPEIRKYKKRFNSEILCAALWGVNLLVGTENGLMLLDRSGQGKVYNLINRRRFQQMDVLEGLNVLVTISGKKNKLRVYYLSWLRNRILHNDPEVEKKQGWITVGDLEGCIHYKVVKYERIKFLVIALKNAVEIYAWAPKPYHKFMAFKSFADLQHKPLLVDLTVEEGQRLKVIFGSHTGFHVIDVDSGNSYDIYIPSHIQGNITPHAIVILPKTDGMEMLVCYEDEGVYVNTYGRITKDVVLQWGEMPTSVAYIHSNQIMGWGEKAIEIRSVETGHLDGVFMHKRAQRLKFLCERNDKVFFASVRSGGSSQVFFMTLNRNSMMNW
inactive: dasatinib 0.187 | [5] 0.019 | quisinostat -0.218 | [2] 0.019 | [4] -0.134
active: [1] 0.539

UBAP2 (UniProt Q5JV08)
inactive: nilotinib -0.211 | [7] 0.172 | [8] 0.104 | tipifarnib 0.133

UBXN10 (UniProt Q96LJ8)
inactive: dasatinib -0.007 | [5] 0.008 | quisinostat -0.028 | [1] 0.035 | [2] 0.078 | [6] 0.014 | [3] -0.018 | silmitasertib -0.005 | [4] -0.002 | entospletinib 0
active: vorinostat -0.321

UBR4 isoform 4 (UniProt Q5T4S7)
active: vorinostat -0.792
inactive: dasatinib -0.083 | [5] -0.158 | [2] -0.078 | [6] 0.049 | [3] -0.145 | silmitasertib -0.004 | entospletinib 0.205

TPM3 isoform 3 (UniProt P06753)
UniProt P06753, sequence (P06753 whole entry, looked up): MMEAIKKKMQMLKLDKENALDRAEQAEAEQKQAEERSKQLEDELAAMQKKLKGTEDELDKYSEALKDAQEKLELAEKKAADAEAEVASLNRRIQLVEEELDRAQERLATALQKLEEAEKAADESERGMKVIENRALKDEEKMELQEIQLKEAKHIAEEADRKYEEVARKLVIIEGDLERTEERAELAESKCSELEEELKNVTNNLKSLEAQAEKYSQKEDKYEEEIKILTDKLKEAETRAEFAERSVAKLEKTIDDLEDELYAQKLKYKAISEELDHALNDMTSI
inactive: dasatinib 0.05 | [5] 0.106 | quisinostat 0.112 | [1] -0.09 | [2] 0.001 | [6] -0.035 | [3] -0.111 | vorinostat 0.048 | silmitasertib -0.047 | [4] -0.15 | entospletinib -0.024
